Compound activity (PubChem BioAssay)
PI5P4Ka inh: inhibitors of human PI5P4K alpha; PI5P4Kalpha enzyme, ADP-Glo luminescence, 60 min; hits give low values; max response, %; 1.2% of 330,000 active; AID 652105; active means max response of -50% or lower; inconclusive means between -30% and -50%; inactive means -30% or higher; further: value at the top dose of about 77 µM; on the % scale 0 is the no-effect control and ±100 the full control effect
Target sequence (P48426 whole entry, looked up): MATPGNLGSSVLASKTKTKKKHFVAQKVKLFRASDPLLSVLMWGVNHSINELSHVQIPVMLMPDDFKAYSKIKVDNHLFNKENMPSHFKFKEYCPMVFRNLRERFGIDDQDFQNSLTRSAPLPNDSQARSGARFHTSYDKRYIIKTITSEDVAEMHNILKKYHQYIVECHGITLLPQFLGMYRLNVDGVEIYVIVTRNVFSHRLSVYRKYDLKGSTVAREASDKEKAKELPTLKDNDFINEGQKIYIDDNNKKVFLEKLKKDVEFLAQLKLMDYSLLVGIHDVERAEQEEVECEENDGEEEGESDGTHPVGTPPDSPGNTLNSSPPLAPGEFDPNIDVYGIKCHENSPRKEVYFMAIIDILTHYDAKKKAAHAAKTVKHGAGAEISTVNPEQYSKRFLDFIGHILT
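Luminescence from ADP-Glo served as readout of PI5P4Kalpha activity in a qHTS format. Reaction: enzyme, substrate, compound, ATP at 5 microM final, 60 min at RT.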
BAZ2B inh: blocks human BAZ2B; 4.4% of 360,000 active; Potency, µM (doses to about 114 µM), without a hit: at the top dose activity change, negative = inhibition, most hits filed as inhibitors; AlphaScreen BAZ2B-H3K14Ac peptide displacement; AID 504333; further: potency means the concentration at half of the fitted maximal effect; on the % scale 0 is the no-effect control and ±100 the full control effect; nearly all actives have a fitted effect of over 60% in size
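AlphaScreen luminescence quantifies BAZ2B engagement of H3K14Ac peptide; the protein and biotinylated peptide are both at 50 nM final, buffer PBS pH 7.4 with 0.01% Tween-20, all steps at room temperature.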
G9a inh: inhibitors of human histone lysine methyltransferase G9a. Potency, µM (highest dose often 102 µM), without a hit: top-dose activity, negative = inhibition, hits mostly inhibitors. G9a H3K9 monomethylation, AlphaScreen, 2 h. 8.8% of 350,000 active. Q96KQ7. AID 504332; further: potency means the concentration at half of the fitted maximal effect; on the % scale 0 is the no-effect control and ±100 the full control effect; nearly all actives have a fitted effect of over 75% in size
Target sequence (Q96KQ7 913-1193 limits assumed): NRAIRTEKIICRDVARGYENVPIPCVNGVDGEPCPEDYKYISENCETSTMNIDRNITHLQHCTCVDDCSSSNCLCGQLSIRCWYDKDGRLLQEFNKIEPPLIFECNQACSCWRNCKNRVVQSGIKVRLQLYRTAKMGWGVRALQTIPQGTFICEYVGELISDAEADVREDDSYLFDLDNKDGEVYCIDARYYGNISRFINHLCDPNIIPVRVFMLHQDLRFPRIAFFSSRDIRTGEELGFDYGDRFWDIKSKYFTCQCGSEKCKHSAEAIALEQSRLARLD
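Step 1: enzyme (final 20 nM) with compound, 15 min RT. Step 2: substrate peptide 500 nM and SAM 20 uM, 2 h RT. Step 3: anti-H3K9me1 antibody and AlphaScreen beads, 10 min, then plate read.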
HP1b binding inh: HP1-beta chromodomain-methylated histone interaction inhibition; P83916; AlphaScreen HP1-beta / biotin-H3K9me3 peptide binding; Potency, µM (doses to about 114 µM), for the others: top-dose activity change, negative = inhibition, usual class: inhibitors; 0.56% of 390,000 active; further: potency means the concentration at half of the fitted maximal effect; nearly all actives have a fitted effect of over 70% in size
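Compound inhibition of the preformed complex between 50 nM HP1-beta and 50 nM biotinylated H3K9me3 peptide was read by AlphaScreen. Buffer was PBS pH 7.4 with 0.01% Tween-20. Incubations ran 30 min at room temperature, with 10 ug/mL donor/acceptor beads.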
L3MBTL1 inh: L3MBTL1 (human) inhibition. Q9Y468. AlphaScreen L3MBTL1–H3K9me1 peptide binding. Potency, µM (doses to about 57.1 µM), for inactives: at the top dose activity, negative = inhibition, hits mostly inhibitors. 0.66% of 230,000 active. AID 485360; further: potency means the concentration at half of the fitted maximal effect; on the % scale 0 is the no-effect control and ±100 the full control effect; nearly all actives have a fitted effect of over 60% in size
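L3MBTL1 (50 nM) pre-complexed 30 min with biotinylated H3(1-15)K9me1 peptide (75 nM), then compounds added for 30 min at room temperature; AlphaScreen streptavidin donor/nickel chelate acceptor beads (10 ug/mL final) read after 30 min dark incubation.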
JMJD2A Tudor inh: inhibitors of human JMJD2A Tudor domain. O75164. AlphaScreen JMJD2A-Tudor / H3K4me3 peptide binding. Potency, µM (titrated, usually from 114 µM), for the others: top-dose activity change, negative = inhibition, most hits filed as inhibitors. 4.4% of 390,000 active. AID 504339; further: potency means the concentration at half of the fitted maximal effect; on the % scale 0 is the no-effect control and ±100 the full control effect; nearly all actives have a fitted effect of over 50% in size
The depositor's hits bear a star; ? = inconclusive; . = not tested or not shown; [ ] = dose if it differs, or a comment. Sampled rows, rich in hits. Any-hit rate of the full collection: about 11%. Unless noted, the call rests on the fitted dose curve; in most records, active means well fitted inhibition curve with a large enough effect; inconclusive means small, poorly fitted or top-dose-only effect; inactive means no such curve, though single readings can be large or run the other way.

SMILES	PI5P4Ka inh	BAZ2B inh	G9a inh	HP1b binding inh	L3MBTL1 inh	JMJD2A Tudor inh
Cc1ccc(CN2C(=O)C3(c4ccccc42)N(c2cccc(F)c2)C(=O)CS3(=O)=O)cc1 (stereo unspecified)	.	1%[57.1 µM]	?	4%	.	-18%
O=C1/C(=C/N(C(=O)c2ccco2)c2ccc(Cl)cc2)Sc2ccccc21	-27	-38%	-3%[59 µM]	-20%	-8%	?
Cc1c(Cl)cccc1NC(=O)Cn1nc(C)c2sc3ccccc3c2c1=O	.	-14%	-25%[59 µM]	15%	.	-18%
Cc1c(C(=O)O/N=C(\N)c2ccccn2)cccc1[N+](=O)[O-]	-18	-27%	32µM*	1%	5%	11µM*
COc1cccc2cc(C(=O)Oc3ccccc3)c(=O)oc12	6	?	.	21%	-4%	-20%
CCc1nn2c(=O)cc(N3C(C)CNCC3C)nc2s1 (stereo unspecified)	.	.	.	.	.	-15%
Cc1ccc(S(=O)(=O)N2CCN(c3nc(C#N)nc4ccccc34)CC2)cc1	.	.	.	.	.	-11%
Cc1ccc(C(=O)OCC(=O)N2CCOCC2)cc1	-4	4%	18%	-8%	.	-10%
Cc1noc(C)c1-c1ccc2ncnc(NCc3cccn3C)c2c1	.	.	.	.	.	-31%
Cc1ccc(OCC(=O)Nc2nnc(S(=O)(=O)N3CCc4ccccc43)s2)cc1	.	-24%	-4%[59 µM]	26%	.	-8%
CC(C)c1ccc(Nc2ncnc3onc(-c4ccc(F)cc4)c23)cc1	.	10%[57.1 µM]	18%[59 µM]	63%	.	5%
COc1ccc(CCNC(=O)CCn2c(=O)c3ccccc3n(CC(=O)Nc3ccccc3F)c2=O)cc1OC	.	-10%	-28%[59 µM]	47%	.	-9%
CCOC(=O)c1c(N)sc(-c2ccccc2)c1C	.	-36%	8.9µM*	?	-4%	?
O=C(O)C1OC(Oc2cc3oc(-c4ccccc4)cc(=O)c3c(O)c2O)C(O)C(O)C1O (stereo unspecified)	-20	-5%	40µM*	-1%	?	20µM*
Cc1cc(C(=O)COc2cc(F)ccc2[N+](=O)[O-])c(C)n1C1CC1	-6	?	35µM*	-7%	-19%	?
CSc1nc2sc3c(c2c(=O)n1-c1ccc(C)cc1)CCCC3	.	0%	-38%[59 µM]	26%	.	-8%
Cc1onc(-c2ccccc2)c1C(=O)NC(=S)NNC(=O)c1ccc(O)cc1O	-18	22µM*	?	-15%	-21%	79µM*
Cc1ccc(C2/C(=C(/O)c3ccc(Br)cc3)C(=O)C(=O)N2Cc2ccco2)o1 (stereo unspecified)	-7	1%	15%[59 µM]	9%	?	?
Cc1ccc(Nc2nnc(SCC(=O)c3ccc(O)cc3O)s2)cc1	-56*	-13%	32µM*	-9%	.	-33%
COc1ccccc1OCC(=O)Nc1ncc(C)s1	-10	-2%	15%[12.7 µM]	28%	2%	-11%
COC(=O)c1cc2c(ccn2-c2ccc(F)cc2)n1C(C)C	.	?	-8%[0.0925 µM]	?	-23%	?
Cc1ccc(Sc2ccc([N+](=O)[O-])cc2[N+](=O)[O-])nc1	4	45µM*	-23%[59 µM]	-14%	-15%	?
CCOc1ccc(NC(=O)CC2C(=O)N(CC)C(=S)N2CCN2CCOCC2)cc1 (stereo unspecified)	7	-9%	25%	-4%	28%	50µM*
Cc1ccc(NC(=O)C2CCCN(c3nnc(-n4c(C)ccc4C)s3)C2)cc1Cl (stereo unspecified)	.	-9%	-1%[59 µM]	26%	.	-17%
CCOC(=O)C1CCCN(Cc2cccc(Oc3ccccc3)c2)C1 (stereo unspecified)	-3	?	79µM*	?	2%	3.2µM*
SMILES	PI5P4Ka inh	BAZ2B inh	G9a inh	HP1b binding inh	L3MBTL1 inh	JMJD2A Tudor inh
O=C(Nc1ccccc1)N(Cc1c[nH]c2ccccc12)C1CCCCCC1	.	.	-7%[59 µM]	-6%	.	?
O=C(CSc1ccccn1)Nc1ccc(N2CCOCC2)cc1	-9	-25%	32µM*	-35%	.	?
COc1ccc(OCC(=O)Nc2nnc(S(=O)(=O)N3CCCCCC3)s2)cc1	-8	-8%	-21%[59 µM]	43%	-3%	-10%
CN(C)C(=O)c1ccc(-c2nc(NC3CCNCC3)c3ccccc3n2)cc1	.	.	2%[0.501 µM]	.	.	.
COC(=O)c1cc(NS(=O)(=O)c2ccc(N3CCCCCC3)c([N+](=O)[O-])c2)cc(C(=O)OC)c1	1	?	45µM*	-25%	-3%	?
COC(=O)c1ccc(C2C(C(=O)c3cc4ccccc4o3)=C(O)C(=O)N2CCN2CCOCC2)cc1 (stereo unspecified)	1	-16%	?	32%	.	0%
Cc1ccc2nc(-c3ccc(C)o3)c(Nc3ccc4c(c3)OCCO4)n2c1	.	?	4.5µM*	7%	.	?
O=C(NCc1ccc(F)cc1)c1cnc(N2CCCCC2)c2ccccc12	.	29%	33%[59 µM]	44%[57 µM]	.	16%
CN(C)S(=O)(=O)c1ccc(NC(=O)CN2CCCc3ccccc32)cc1	5	?	40µM*	-19%	-9%	?
Cc1ccc(C(=O)c2c(N)c(-c3nc(-c4ccc5c(c4)OCO5)cs3)c3ccccn23)cc1C	.	5%	7%[59 µM]	17%	.	-10%
Cc1cccc(N2CCN(c3ccc(NC(=O)/C=C(/C(=O)O)c4ccccc4)cc3)CC2)c1	-16	?	8.9µM*	?	-19%	?
COC(=O)CNC(=O)/C=C/c1cc(Br)ccc1OC	0	-4%	-32%	40%	.	-3%
C#CCOCCOCCOCCNc1nc(N2CCN(C(=O)[C@H](CCC(=O)O)n3cc(C(N)Cc4ccc(O)cc4)nn3)CC2)nc(N2CCN(C(=O)[C@H](CCC(=O)O)n3cc(C(N)[C@H](C)CC)nn3)CC2)n1 (stereo partly specified)	2	40µM*	-127%[59 µM]	21%	-1%	25µM*
CC(C)CCNC(=O)c1ccc(Cn2c(SCC(N)=O)nc3ccccc3c2=O)cc1	.	4%	-2%[59 µM]	23%[57 µM]	.	-4%
Nc1ccc2nc(-c3ccc(-c4nc5ccc(N)cc5[nH]4)cc3)[nH]c2c1	-24	?	5%	19%	.	-33%
COCCN(C(=O)COC(=O)CCc1ccccc1OC)c1c(N)n(Cc2ccccc2)c(=O)[nH]c1=O	3	-1%	13µM*	29%	21%	-30%
Cc1ccc2nc(C(=O)O)c(C(=O)O)nc2c1	.	?	35µM*	-13%	.	40µM*
COc1cc2nc(Nc3cccc(C)c3)nc(N)c2cc1OC	.	-14%	-47%[59 µM]	22%	.	-19%
CCc1nnc(NC(=O)c2ccc(S(=O)(=O)N3CCCC(C)C3)cc2)o1 (stereo unspecified)	4	89µM*	62%	42%	.	-26%
O=C(CCC(=O)N1CCN(c2ccccn2)CC1)c1cccs1	-1	.	.	21%	-5%	-2%
CN(C(=O)COC(=O)C1COc2ccccc2O1)c1c(N)n(Cc2ccccc2)c(=O)[nH]c1=O (stereo unspecified)	-6	-1%	45µM*	22%	4%	-15%
COc1ccc(/C=N/NC(=O)c2cc(O)c(O)c(O)c2)cc1Cn1cc([N+](=O)[O-])cn1	-59*	10µM*	14µM*	?	.	10µM*
